Data published in PubChem BioAssay AID485314 (National Center for Advancing Translational Sciences (NCATS), 2010).
Where “and” joins values, the source holds several entries; their conditions need not be identical. Equal values may be shown once. Screen size: about 340,000 compounds; about 4,500 (1.3%) were called active. Inconclusive results (about 5%) are left out. Calls come from the whole dose curve; as a rule, active = well fitted inhibition curve with a large enough effect; inconclusive = small, poorly fitted or top-dose-only effect, or another doubt; inactive = no such curve, though single readings can be large or run the other way. Many of the other results were omitted from the sample, so actives are more common in it than they were. The source holds several records for some structures; these can differ, active in one and inactive in another.

Molecular target: DNA polymerase beta (Homo sapiens) (UniProt P06746)
Test: qHTS Assay for Inhibitors of DNA Polymerase Beta
Settings: Pol beta primer extension/strand displacement, fluorescence kinetic; series mostly up to 114 µM; activity change, negative = inhibition: at the top concentration
Method in brief: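 Kinetic readout of DNA synthesis with strand displacement by Pol beta. Compound and 10 nM enzyme sit 15 min at room temperature; 50 nM substrate starts the reaction, read immediately and at 10 min.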
% is set by controls: 0 for no effect and ±100 for the full control effect; potency is the fitted concentration of half-maximal effect.

Compound	activity change, negative = inhibition	Potency
Cc1cccc(NC(=O)c2nnn(CC(=O)Nc3ccc(C(C)C)cc3)c2N)c1C	26.7% (inactive)	–
COc1ccc(/C=N/NC(=O)c2ccc3c(c2)OCCO3)c(OC)c1	-7.82% (inactive)	–
COc1cccc(-n2cc(C(=O)NCc3cccc(Cl)c3)c3ccccc3c2=O)c1	12.9% (inactive)	–
COc1cc(CNC(=O)c2cc3n(n2)CCCN(Cc2cccc(F)c2)C3=O)cc(OC)c1OC	-11.6% (inactive)	–
CCCCOc1ccc(CN2C(=O)C(=O)c3cc(Br)cc(C)c32)cc1OC	-0.577% (inactive)	–
Cc1ccc(Cl)cc1NC(=O)Cc1ccc(-n2c(C)nc3cccnc32)cc1	-2.17% (inactive)	–
O=c1nc2s/c(=C\c3ccco3)c(=O)n2nc1Cc1ccccc1	–	14.1 µM (active)
CC1Cc2cc(S(=O)(=O)CCC(=O)NCc3ccc(Cl)cc3)ccc2N1C(=O)C1CC1 (stereo unspecified)	-0.0771% (inactive)	–
CSc1nnc(SCc2nc3sc(C(=O)O)c(C)c3c(=O)[nH]2)s1	–	6.31 µM (active)
CCc1ccc(NC(=O)Cn2nnc(C(=O)NCc3ccc4c(c3)OCO4)c2N)cc1	21.7% (inactive)	–
O=C(O)CCC(=O)N(Cc1ccccc1)Cc1ccccc1	-17.8% (inactive)	–
COc1ccc(Cl)cc1S(=O)(=O)N1CCN(CC(=O)C(C)(C)C)CC1	-0.0725% (inactive)	–
Cc1ccc(-c2nc3cccc(C)n3c2Nc2ccc3c(c2)OCCO3)cc1	26.9% (inactive)	–
CCOC(=O)Cc1csc(NC(=O)COc2ccc3c(C)cc(=O)oc3c2)n1	–	44.7 µM (active)
CO/N=C(\C(=O)N[C@@H]1C(=O)N2C(C(=O)O)=C(COC(C)=O)CS[C@H]12)c1csc(N)n1 (stereo in doubt)	–	inactive and 25.1 µM (active)
Cc1ccc(C(=O)NNC(=O)c2cccs2)cc1	23.2% (inactive)	–
CCCOc1cccc(C(=O)Nc2cccc(NC(=O)c3ccc(C(C)(C)C)cc3)c2)c1	0.549% (inactive)	–
COc1cccc(C(=O)NC2=NC(c3ccc(N(C)C)cc3)CC(=O)N2)c1 (stereo unspecified)	0.969% (inactive)	–
Cc1cccc(-n2c(C)cc(/C=N\NC(=O)c3cccs3)c2C)c1	6.08% (inactive)	–
COC(=O)c1ccccc1NC(=O)C1CCN(S(=O)(=O)c2cc(OC)ccc2OC)CC1	-6.7% (inactive)	–
COc1cc(/C=N/NC(=O)c2cc(C)n(-c3ccc(F)cc3)c2C)cc(OC)c1O	-1.21% (inactive)	–
O=C(CN1CCN(S(=O)(=O)c2cc(Cl)ccc2Cl)CC1)c1ccc(O)c(O)c1	–	3.16 µM (active)
CCS(=O)(=O)C1=NSC2=NC(=O)/C(=C\c3ccc(OS(=O)(=O)c4ccccc4)cc3)C(=N)N21	0.694% (inactive)	–

Compound	activity change, negative = inhibition	Potency
Cc1cc(=O)oc2cc(OCC(=O)Nc3nnc(C4CC4)s3)ccc12	0.954% (inactive)	–
CC(C)c1ccc(NS(=O)(=O)c2ccc3[nH]cc(C(=O)NC4CCCC4)c(=O)c3c2)cc1	–	20 µM (active)
COc1ccc2c(c1)Cc1sc(NC(=O)c3ccccc3Br)nc1-2	8.32% (inactive)	–
O=C(CSc1nc2ccccc2nc1Cc1ccccc1)N1CCCCC1	-23.8% (inactive)	–
Cc1nnc(SCC(=O)Nn2cnnc2)s1	-9.11% (inactive)	–
O=C(Nc1ccc(NC(=O)c2cccs2)cn1)c1ccco1	-8.35% (inactive)	–
CC(C)(C)OC(=O)N1CCC(c2c(C(=O)Nc3ccc4c(c3)OCO4)cnn2-c2ccccc2)CC1	-11.1% (inactive)	–
COc1cccc(S(=O)(=O)NCc2ccc(C(=O)NCc3ccccn3)cc2)c1	41.3% (inactive)	–
O=C(Nc1ccccc1)/C(=C\c1ccco1)NC(=O)c1ccco1	-1.05% (inactive)	–
Cc1nc2sc(C)c(C)n2c(=O)c1S(=O)(=O)NCCc1ccc(Cl)cc1	-2.13% (inactive)	–
CC(=O)Nc1ccc(NC(=O)CCCc2nc(-c3ccc(C(C)(C)C)cc3)no2)cc1	28.3% (inactive)	–
O=C(CSC1=Nc2ccccc2C2=NC(CC(=O)NCc3ccco3)C(=O)N12)NCc1ccco1 (stereo unspecified)	–	39.8 µM (active)
CC(/C=C/C1(O)C(C)CC(=O)CC1(C)C)OC1OC(CO)C(O)C(O)C1O (stereo unspecified)	–	28.2 µM (active)
Cc1cccc(-n2ccnc2SCC(=O)Nc2cc(C(F)(F)F)ccc2Cl)c1	7.77% (inactive)	–
COc1ccccc1NC(=O)C(=O)c1cc(C)n(-c2ccccc2F)c1C	4.34% (inactive)	–
COc1cc2nc(NCC(C)c3ccccc3)n3nc(-c4ccccc4)nc3c2cc1OC (stereo unspecified)	33.3% (inactive)	–
CCC(=O)N1c2ccccc2CC1C(=O)N1CCN(c2cccc(OC)c2)CC1 (stereo unspecified)	-16% (inactive)	–
Cc1c(C(=O)NCc2ccccc2Br)oc2ccc3c(c12)C(=O)CC(C)(C)O3	-0.951% (inactive)	–
CC(C)c1ccc(S(=O)(=O)Nc2ccc(O)c(Sc3nc4ccccc4s3)c2)cc1	0.597% (inactive)	–
COCC(=O)N1CCCC(C(=O)c2ccc(C(F)(F)F)cc2)C1 (stereo unspecified)	23.9% (inactive)	–
CCOC(=O)c1ccc(NC(=O)Cc2cccs2)cc1	1.56% (inactive)	–
CCOc1ccc2[nH]c(=O)c(CN(CCCO)S(=O)(=O)c3ccc(F)cc3)cc2c1	8.93% (inactive)	–
O=C(CCS(=O)(=O)c1ccc(Br)cc1)NCCc1ccc(Cl)cc1	–	39.8 µM (active)

Compound	activity change, negative = inhibition	Potency
COc1ccc(NC(=O)CCCN2C(=O)CCn3nc(-c4cn(C)c5ccccc45)cc32)cc1OC	4.33% (inactive)	–
N#Cc1c(-c2ccccc2)cc(-c2ccccc2)nc1SCC(=O)O	28.5% (inactive)	–
O=C(NCCc1ccco1)c1nn(Cc2ccccc2)c(=O)c2ccccc12	–	44.7 µM (active)
COc1ccc(OC)c(NC(=O)Cc2cccs2)c1	–	50.1 µM (active)
Cc1csc2nc(COC(=O)c3ccccc3NC(=O)c3ccccc3Cl)cc(=O)n12	-1.41% (inactive)	–
O=C(Nc1nnc(Cc2ccc(Cl)cc2)s1)c1ccncc1	3.6% (inactive)	–
NC(=O)c1ccc(NC(=O)COC(=O)c2ccc([N+](=O)[O-])cc2)cc1	0.237% (inactive)	–
CCc1ccccc1NS(=O)(=O)c1ccc2nc(-c3ccccc3)[nH]c2c1	-33% (inactive)	–
CCCCOC(=O)CSc1ncnc2sc3c(c12)CCC(C)C3 (stereo unspecified)	19.6% (inactive)	–
COc1ccccc1N1CCN(CC(=O)NC(=O)NCc2ccco2)CC1	19.7% (inactive)	–
C/C(=N\Nc1ncc(Cl)cc1Cl)c1ccc(S(=O)(=O)NCc2ccco2)cc1	13.7% (inactive)	–
CCN1/C(=C\c2ccc3ccccc3[n+]2CC)Sc2cc(C)ccc21	–	25.1 µM (active)
COc1ccc(C(=O)/C=C/c2cccnc2)c(OC)c1	7.61% (inactive)	–
Cc1nn(-c2ccc(F)cc2)c(-n2cccc2)c1C(=O)N1CCN(c2ccccc2)CC1	-8.92% (inactive)	–
Cc1ccc(C)c(N2CCN(C(c3ccccc3)c3nnc(-c4ccccc4)o3)CC2)c1 (stereo unspecified)	2.47% (inactive)	–
Cc1cccc(CCNC(=O)c2ccc3c(c2)nc2n3CCC(C)C2)c1 (stereo unspecified)	-17.9% (inactive)	–
CCOC(=O)c1ccc(NC(=O)c2c(NCc3cccs3)sc3c2CCCC3)cc1	1.84% (inactive)	–
Cc1cccc(N2CCN(S(=O)(=O)c3ccc4[nH]c5c(c4c3)CCCCC5)CC2)c1C	5.75% (inactive)	–
CCCCN(C)S(=O)(=O)c1ccc(C(=O)Nc2sc3c(c2C(N)=O)CC(C)(C)NC3(C)C)cc1	-12.5% (inactive)	–
Cc1cc(Cl)ccc1OCC(=O)N(Cc1ccc(N(C)C)cc1)C1CCS(=O)(=O)C1 (stereo unspecified)	8.42% (inactive)	–
CCCN1CCN(C(=O)Cn2ncc3ccccc32)CC1	–	12.6 µM (active)
O=C(N/N=C/c1ccc(OC(=O)c2ccccc2Cl)cc1)c1ccc(O)cc1	17.4% (inactive)	–
CCc1ccccc1NC(=O)Cc1ccc(NC(=O)N2CCCCc3ccccc32)cc1	7.27% (inactive)	–

Compound	activity change, negative = inhibition	Potency
C/C(=N\NC(=O)Cc1ccc(Cl)cc1)c1ccccn1	18.3% (inactive)	–
COc1ccc(-c2noc(-c3ccc(N4CCN(c5ccccc5)CC4)c([N+](=O)[O-])c3)n2)cc1OC	–	89.1 µM (active)
CSCCC(NC(=O)c1ccco1)C(=O)OCC(=O)Nc1ncc(Cl)c(C)c1Cl (stereo unspecified)	-18% (inactive)	–
Cc1ccccc1CCNC(=O)C1CCN(c2nc3ccccc3nc2C(F)(F)F)CC1	-0.653% (inactive)	–
Cc1sc(C2C(C#N)=C(N)N(c3cccc(Cl)c3)C3=C2C(=O)CCC3)cc1CN1CCOCC1 (stereo unspecified)	16.6% (inactive)	–
CCOC(=O)c1ccc(S(=O)(=O)N(CCO)Cc2cc3cc(OC)c(OC)cc3[nH]c2=O)cc1	0.18% (inactive)	–
O=C(CSc1nc2ccccc2c(=O)[nH]1)Nc1nc(-c2ccc(Br)cc2)cs1	–	4.47 µM (active)
C/C(=N\NC(=O)c1ccccc1F)c1ccccn1	11.4% (inactive)	–
COc1ccc(N2CCN(C3=NS(=O)(=O)C(c4cccc(Br)c4)=C3C)CC2)cc1	-13.7% (inactive)	–
COc1cccc(CNC(=O)CCC(=O)N2CC3CCCN3c3ccccc32)c1 (stereo unspecified)	-2.64% (inactive)	–
O=C1CCCC(O)=C1N=Nc1ccc(S(=O)(=O)N2CCOCC2)cc1	-9.17% (inactive)	–
COc1ccc(Cl)cc1NC(=O)c1cccc(N2C(=O)C3CC=CCC3C2=O)c1 (stereo unspecified)	28.5% (inactive)	–
COC(=O)C1=C(C)N(c2ccc(Br)cc2)C(=O)/C1=C\c1ccco1	23.8% (inactive)	–
O=C(NCc1ccccn1)c1ccc2nc(-c3ccco3)c(-c3ccco3)nc2c1	–	3.16 µM (active)
Cc1c(Cl)cccc1NC(=O)c1noc2c1CCCC2	2.6% (inactive)	–
O=C(COC(=O)CNC(=O)c1ccco1)Nc1ccc(F)cc1	3.11% (inactive)	–
COc1ccc(C2=NC(c3ccncc3)=Nc3ccc(Br)cc3N2)cc1	-0.33% (inactive)	–
O=C(c1cc2c(s1)CCC2)N1CCN(c2ccccc2)CC1	–	17.8 µM (active)
CCC(=O)Nc1ccc2nn(-c3ccc(F)cc3)nc2c1	21.1% (inactive)	–
CCCS(=O)(=O)N1CCC(n2c(C(F)(F)F)nc3cccnc32)CC1	33.3% (inactive)	–
COc1ccc(OC)c2sc(N3CCN(C(=O)C4COc5ccccc5O4)CC3)nc12 (stereo unspecified)	30.1% (inactive)	–
CCOC(=O)c1c(C)oc2ccc(N(C(=O)c3ccncc3)S(=O)(=O)c3ccc(CC)cc3)cc12	-2.09% (inactive)	–
